Assay results taken from PubChem BioAssay (NCI).
Compounds without any hit were thinned out: in the full panel of roughly 83,000, 20% have a hit.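 The endpoint reported here, percent growth, reads 100 for growth as untreated, 0 for no net growth and -100 for all cells dead.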 Active and inactive are the calls of the source. Rule for the calls: active = growth percent below 10; inactive = the rest.

tested on: SW-620 colon; assay: NCI-60 one-dose screen, 48 h (100 = growth as untreated, 0 = no growth, -100 = all killed); conditions: 10 µM unless noted

SMILES | growth
COc1ccc(/C=C/c2nc(-c3n[nH]c(=O)n3-c3ccccc3)c3ccccc3n2)cc1 | 89.6% (inactive)
COc1ccc(-c2n[nH]nc2-c2csc3ccccc23)cc1OC | 21.3% (inactive)
CSc1nc(-c2cccc(NC(=O)CCl)c2)c(C#N)c(=O)n1C | 27.3% (inactive)
Cc1cc(C)c2nc3nc(C)cc(C)c3c(N)c2c1 | 16.2% (inactive)
Cc1nn(-c2cc(=O)[nH]c3ccccc23)c(N)c1C#N | 103% (inactive)
CCOC(=O)c1c(C(=O)OCC)c2cc(-c3ccn4c(C(=O)c5ccccc5)c(C(=O)OCC)c(C(=O)OCC)c4c3)ccn2c1C(=O)c1ccccc1 | 105% (inactive)
CNC(=O)c1cc(Oc2ccc(NC(=O)Nc3ccc(Cl)c(SC)c3)c(F)c2)ccn1 | 67.5% (inactive)
O=c1nc2oc3ccc4ccccc4c3cc-2s1 | 20.8% (inactive)
CN(C)C(=S)N=Nc1c(O)[nH]c2ccccc12 | 30.2% (inactive)
CC(=O)O[C@H]1CC[C@]2(C)[C@H]3CC=C4[C@@H]5CC(C)(C)CC[C@]5(C(=O)NCCNCCN)CC[C@@]4(C)[C@]3(C)CC[C@H]2C1(C)C | -84.6% (active)
O=C1c2cc3c(cc2-c2c1c1ccc(F)cc1c(=O)n2CCCNCCO)OCO3 | -41.5% (active)
COc1cc(/C=C/C(=O)c2c(C)oc3nc[nH]c(=O)c23)cc(OC)c1OC | 77.5% (inactive)
COC[C@H](C)n1c(C2CCOCC2)nc2cnc3cc(-c4c(C)noc4C)c(OC)cc3c21 | 64.3% (inactive)
Cn1cc(-c2nonc2-c2c[nH]c3ccc(F)cc23)c2cccnc21 | 97.3% (inactive)
